The record followed here is PubChem BioAssay AID1486 (The Scripps Research Institute Molecular Screening Center, 2009).

SMILES strings stand for the structures. In all, about 220,000 compounds went through this assay and about 2,400 (1.1%) were called active. The sample holds actives, similar compounds and a random draw of the others, so the mix is not that of the screen. A number with no mark means an inactive call.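 Rule for the calls: active = inhibition above a per-campaign cutoff, the mean inhibition of all tested compounds plus 3 SD (cut at about 27% in these data); inactive = the rest.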

The nature of this assay: growth loss in parental Ba/F3 cells – cell-based, murine pro-B, CellTiter-Glo luminescence, counter-screen for JAK2V617F inhibitor project (AID 1486).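 Note: 0% = DMSO wells and 100% = JAK Inhibitor I control wells.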 To be noted: Ba/F3 parental viability, CellTiter-Glo ATP luminescence; at 5.6 µM; hits give high values. For orientation: ATP-based viability assays read luminescence as a measure of living cells.
Consider `COC(=O)c1ccc(CN2CCN(CCCc3ccccc3)C(CCO)C2)cc1` (configuration not stated), for which the inhibition (in general, the drop in the measured response relative to a control, in per cent) is 4.68%.

For the compound `CCOC(=O)C1=C(N)N2C(=O)C(C)SC2=C(C(=O)OCC)C1c1cc(OC)c(OC)c(OC)c1` (configuration not stated), the inhibition is 66% (active).

Take `Cc1cc(C)nc(S/C=C/C(=O)c2ccccc2)n1`: the inhibition was 6.81%.

In the case of `CCc1ccc(Oc2nc([N+](=O)[O-])nn2C)cc1`, the inhibition is -0.05%.

In the case of `CCCCCn1c(=O)c(C(=O)OCC)c(Cl)c2ccccc21`, the inhibition was -3.36%.

For the compound `Clc1ccc(C[n+]2cc(-c3ccccc3)n3c2CCC3)cc1`, the inhibition is 63.7% (active).

As for `Cc1nc2ccccc2nc(=O)c1NNc1ccc([N+](=O)[O-])cc1`, the inhibition was 4.24%.

Take `CCCCNC(=O)OCCSCCS(=O)(=O)c1ccc(Cl)cc1`: the inhibition was -2.09%.

In the case of `O=C(Nc1nc2ccc([N+](=O)[O-])cc2s1)c1ccncc1`, the inhibition was -4.75%.

For the compound `CCCn1c(SCC(=O)Nc2ccc(C)c(S(=O)(=O)N3CCOCC3)c2)n[nH]c1=O`, the inhibition was 4.59%.

As for `CCOC(=O)c1cn(Cc2cccc(C)c2)nn1`, the inhibition was 2.15%.

In the case of `Cc1ccc(C(=O)N/N=C\c2cc(Br)c(Br)o2)cn1`, the inhibition was 1.1%.

In the case of `COc1ccc(NC(=S)Nc2ccccc2Cl)cn1`, the inhibition is 9.94%.

Consider `CC#CC[N+](C)(C)CCCCCC`, for which the inhibition was 43.8% (active).

With `CC(=O)Nc1nc(N(C)C)nc(N(C)C)n1`, the inhibition is 2.27%.

`Cc1nc(-c2ccccc2)cn2c1nc1ccccc12`: the inhibition is 6.83%.

With `O=C(Nc1cccc(S(=O)(=O)NC2=NCCC2)c1)C1CCCCC1`, the inhibition is -1.01%.

As for `O=c1c2ccccc2nc2n1C(CSCc1ccccc1)CS2` (configuration not stated), the inhibition was 39.8% (active).

`NC1=NC2(CCCCC2)N(c2ccc(F)cc2F)C(N)=N1`: the inhibition was 5.17%.

Regarding `COc1ccc(-c2cc(C(=O)NCc3ccco3)no2)cc1OC`, the inhibition is 4.7%.

In the case of `CCCCN(C(=O)c1ccc(OC(F)(F)F)cc1)c1c(N)n(CCC)c(=O)[nH]c1=O`, the inhibition is 3.34%.

For the compound `CCCCCc1ccc(-c2ccc(OCC)cc2)nc1`, the inhibition is 3.47%.

Consider `COc1ccc(-c2nn(C)c(=O)c3ccccc23)cc1NC(=O)COc1ccccc1`, for which the inhibition is -0.19%.

As for `CN(NC(=O)c1ccccc1)c1nc2ccccc2nc1C(F)(F)F`, the inhibition is 5.67%.

Take `CC[n+]1c(C)n(-c2ccccc2)c2ccc(NC(C)=O)cc21`: the inhibition was 57.7% (active).

`COc1ccc(Br)cc1CN(C)CC(=O)Nc1cc([N+](=O)[O-])ccc1OC`: the inhibition was -2.62%.

For the compound `COc1ccc(-n2nnnc2SCC(=O)NCc2cccs2)cc1`, the inhibition was 7.65%.
